Laboratory results published in the supplement of paper PMC10849652.
The full data set covers some 7,900 targets. This sample favours those with a hit. About 0.6% of all pairs of compound and target were hits.

Compound: c1cn2cc(-c3ccc4cn[nH]c4c3)nc(Nc3ccc(N4CCOCC4)cc3)c2n1 [entospletinib]
Assay: log2 fold change, soluble protein after heating vs DMSO (PISA); higher = thermal stabilisation; K562 cells, 10 uM, 30 min; active = over 0.2 and 3.5 SD of the protein, either way, in both replicates (recomputed)
Summary of the method: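 Soluble protein was quantified by TMTpro 16plex LC-MS/MS after channel sums were equalised. It was obtained as the supernatant after 21,000xg for 90 min from pooled aliquots of K562 cells (2×10^6 cells/mL, 10 μM compound, 30 min) heated for 3 min across 48°C-58°C and extracted in PBS with 0.5% NP-40 at 4°C. Thermal stability values are relative to control samples and come from duplicates. They are given as log2 fold changes.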

UniProt Q9NQG5, sequence (Q9NQG5 whole entry, looked up): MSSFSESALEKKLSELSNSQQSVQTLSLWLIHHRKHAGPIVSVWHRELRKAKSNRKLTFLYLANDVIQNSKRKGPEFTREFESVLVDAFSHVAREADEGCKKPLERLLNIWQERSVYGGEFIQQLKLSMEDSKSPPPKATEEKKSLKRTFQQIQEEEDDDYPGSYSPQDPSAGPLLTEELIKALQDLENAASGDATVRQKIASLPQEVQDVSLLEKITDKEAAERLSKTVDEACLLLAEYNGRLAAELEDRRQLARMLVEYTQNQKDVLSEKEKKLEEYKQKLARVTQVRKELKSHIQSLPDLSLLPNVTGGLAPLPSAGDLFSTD
UniProt O95486, sequence (O95486 whole entry, looked up): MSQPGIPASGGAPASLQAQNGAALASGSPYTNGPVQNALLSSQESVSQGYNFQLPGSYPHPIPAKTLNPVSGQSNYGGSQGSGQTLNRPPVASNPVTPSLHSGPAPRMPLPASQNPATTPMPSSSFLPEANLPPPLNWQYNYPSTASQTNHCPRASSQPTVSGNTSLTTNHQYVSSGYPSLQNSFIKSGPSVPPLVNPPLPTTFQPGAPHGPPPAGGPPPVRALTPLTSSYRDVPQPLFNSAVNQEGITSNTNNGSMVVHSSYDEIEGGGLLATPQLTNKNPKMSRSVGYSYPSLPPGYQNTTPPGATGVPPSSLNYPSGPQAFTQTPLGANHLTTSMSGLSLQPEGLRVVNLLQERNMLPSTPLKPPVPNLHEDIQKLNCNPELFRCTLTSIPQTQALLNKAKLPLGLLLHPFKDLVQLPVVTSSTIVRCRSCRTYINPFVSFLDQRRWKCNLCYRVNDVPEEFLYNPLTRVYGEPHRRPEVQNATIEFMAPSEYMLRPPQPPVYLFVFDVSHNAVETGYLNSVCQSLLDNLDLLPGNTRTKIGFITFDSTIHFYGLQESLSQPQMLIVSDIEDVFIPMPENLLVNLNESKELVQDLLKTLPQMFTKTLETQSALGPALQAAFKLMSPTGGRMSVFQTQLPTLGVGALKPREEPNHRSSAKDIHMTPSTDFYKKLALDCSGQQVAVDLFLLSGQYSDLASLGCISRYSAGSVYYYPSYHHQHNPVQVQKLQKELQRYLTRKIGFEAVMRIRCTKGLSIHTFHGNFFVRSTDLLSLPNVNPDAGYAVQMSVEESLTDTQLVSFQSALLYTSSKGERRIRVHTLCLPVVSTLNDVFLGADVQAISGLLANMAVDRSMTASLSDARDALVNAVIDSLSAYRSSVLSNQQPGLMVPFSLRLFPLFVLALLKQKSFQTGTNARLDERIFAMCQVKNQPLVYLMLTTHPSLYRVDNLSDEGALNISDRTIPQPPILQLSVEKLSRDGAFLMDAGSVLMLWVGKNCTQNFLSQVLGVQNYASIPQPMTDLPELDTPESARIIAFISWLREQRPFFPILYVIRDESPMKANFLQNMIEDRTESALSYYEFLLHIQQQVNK
UniProt Q5T8P6, sequence (Q5T8P6 whole entry, looked up): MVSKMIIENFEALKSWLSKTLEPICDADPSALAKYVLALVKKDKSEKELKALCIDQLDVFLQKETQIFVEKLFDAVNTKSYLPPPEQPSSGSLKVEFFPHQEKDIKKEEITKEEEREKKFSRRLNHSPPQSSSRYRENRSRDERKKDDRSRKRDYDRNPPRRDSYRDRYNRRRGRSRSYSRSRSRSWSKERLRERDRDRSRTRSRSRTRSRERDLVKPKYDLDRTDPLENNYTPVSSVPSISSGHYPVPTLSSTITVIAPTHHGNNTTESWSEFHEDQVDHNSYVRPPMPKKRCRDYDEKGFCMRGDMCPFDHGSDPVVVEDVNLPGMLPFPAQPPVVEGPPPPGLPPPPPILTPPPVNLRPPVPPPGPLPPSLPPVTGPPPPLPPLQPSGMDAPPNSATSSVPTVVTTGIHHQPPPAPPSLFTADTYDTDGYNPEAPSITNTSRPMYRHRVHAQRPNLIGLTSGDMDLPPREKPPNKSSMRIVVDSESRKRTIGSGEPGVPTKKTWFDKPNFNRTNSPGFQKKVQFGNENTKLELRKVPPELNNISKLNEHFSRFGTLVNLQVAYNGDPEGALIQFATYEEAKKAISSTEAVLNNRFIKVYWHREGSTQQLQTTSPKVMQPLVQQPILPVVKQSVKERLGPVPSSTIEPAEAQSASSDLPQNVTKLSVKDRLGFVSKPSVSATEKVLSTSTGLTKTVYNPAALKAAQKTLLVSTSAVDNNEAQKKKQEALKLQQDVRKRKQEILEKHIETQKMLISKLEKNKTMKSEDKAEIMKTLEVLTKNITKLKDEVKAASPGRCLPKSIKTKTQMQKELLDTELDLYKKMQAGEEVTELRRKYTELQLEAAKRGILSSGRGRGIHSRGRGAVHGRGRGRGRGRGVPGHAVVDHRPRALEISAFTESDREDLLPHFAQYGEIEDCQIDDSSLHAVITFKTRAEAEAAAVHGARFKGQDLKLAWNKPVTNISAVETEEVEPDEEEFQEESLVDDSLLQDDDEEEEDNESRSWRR
UniProt Q8WZA2, sequence (Q8WZA2 whole entry, looked up): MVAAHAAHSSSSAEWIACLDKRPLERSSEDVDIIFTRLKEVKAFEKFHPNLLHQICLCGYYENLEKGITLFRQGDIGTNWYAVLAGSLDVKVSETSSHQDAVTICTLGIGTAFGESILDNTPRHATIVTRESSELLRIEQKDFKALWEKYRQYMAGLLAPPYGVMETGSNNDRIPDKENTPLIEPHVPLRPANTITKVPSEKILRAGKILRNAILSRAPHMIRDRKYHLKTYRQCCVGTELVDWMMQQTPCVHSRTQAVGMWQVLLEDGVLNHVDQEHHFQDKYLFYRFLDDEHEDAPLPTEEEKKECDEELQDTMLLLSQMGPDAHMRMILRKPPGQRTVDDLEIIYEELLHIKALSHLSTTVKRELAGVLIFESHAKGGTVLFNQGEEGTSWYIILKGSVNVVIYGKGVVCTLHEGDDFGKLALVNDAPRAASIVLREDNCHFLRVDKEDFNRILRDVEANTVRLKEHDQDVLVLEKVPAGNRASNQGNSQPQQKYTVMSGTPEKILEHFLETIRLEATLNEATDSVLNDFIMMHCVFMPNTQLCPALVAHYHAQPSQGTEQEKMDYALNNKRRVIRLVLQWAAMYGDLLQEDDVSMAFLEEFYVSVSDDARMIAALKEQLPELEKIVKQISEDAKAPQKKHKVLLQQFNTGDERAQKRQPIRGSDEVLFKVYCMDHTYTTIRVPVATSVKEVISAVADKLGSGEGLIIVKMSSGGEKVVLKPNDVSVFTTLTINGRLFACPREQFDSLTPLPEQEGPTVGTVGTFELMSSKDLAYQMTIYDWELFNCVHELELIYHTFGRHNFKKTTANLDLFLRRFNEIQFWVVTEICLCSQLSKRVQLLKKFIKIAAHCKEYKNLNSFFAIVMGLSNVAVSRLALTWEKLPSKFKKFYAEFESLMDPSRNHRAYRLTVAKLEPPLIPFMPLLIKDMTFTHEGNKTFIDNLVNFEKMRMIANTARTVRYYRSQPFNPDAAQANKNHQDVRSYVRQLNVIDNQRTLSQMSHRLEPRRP
UniProt Q9BWF3, sequence (Q9BWF3 whole entry, looked up): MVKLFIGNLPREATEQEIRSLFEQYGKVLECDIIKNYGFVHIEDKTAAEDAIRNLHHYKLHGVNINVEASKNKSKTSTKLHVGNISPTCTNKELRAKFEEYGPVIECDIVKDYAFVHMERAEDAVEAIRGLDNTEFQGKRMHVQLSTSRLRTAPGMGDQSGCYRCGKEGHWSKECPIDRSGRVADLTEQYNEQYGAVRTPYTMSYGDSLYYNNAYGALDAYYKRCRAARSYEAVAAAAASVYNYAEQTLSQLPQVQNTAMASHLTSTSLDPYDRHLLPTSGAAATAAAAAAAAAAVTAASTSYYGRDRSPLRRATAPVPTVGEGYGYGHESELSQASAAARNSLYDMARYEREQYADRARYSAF
UniProt P05543, sequence (P05543 whole entry, looked up): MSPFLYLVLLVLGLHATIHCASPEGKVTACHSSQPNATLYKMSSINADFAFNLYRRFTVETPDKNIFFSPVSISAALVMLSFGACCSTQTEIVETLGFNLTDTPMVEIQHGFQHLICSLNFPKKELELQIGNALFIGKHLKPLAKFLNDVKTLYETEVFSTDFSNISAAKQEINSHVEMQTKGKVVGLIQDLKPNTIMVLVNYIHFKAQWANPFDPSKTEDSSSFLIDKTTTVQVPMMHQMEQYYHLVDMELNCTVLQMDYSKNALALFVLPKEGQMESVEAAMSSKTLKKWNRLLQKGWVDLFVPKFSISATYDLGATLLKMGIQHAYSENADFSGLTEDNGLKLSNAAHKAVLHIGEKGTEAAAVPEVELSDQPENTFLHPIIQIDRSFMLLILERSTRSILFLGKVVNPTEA

log2 fold change, inactive:
RPL31 (UniProt P62899) 0.098
ROCK2 (UniProt O75116) -0.049
RBBP6 (UniProt Q7Z6E9) 0.077
RGS10 (UniProt O43665) -0.006
RALY (UniProt Q9UKM9) -0.001
RNPS1 (UniProt Q15287) 0.064
SERPINA7 (UniProt P05543) 0.273
RETREG3 (UniProt Q86VR2) 0.015
SH3GL1 (UniProt Q99961) -0.008
RABGAP1L isoform 3 (UniProt Q5R372) -0.021
RNF220 (UniProt Q5VTB9) -0.021
RBM4 (UniProt Q9BWF3) 0.077
RPS20 isoform 2 (UniProt P60866) 0.064
RAB8B (UniProt Q92930) -0.04
RBM26 isoform 2 (UniProt Q5T8P6) -0.021
RAPGEF4 (UniProt Q8WZA2) -0.14
SFXN5 (UniProt Q8TD22) 0.01
ROCK1 (UniProt Q13464) -0.009
SACM1L (UniProt Q9NTJ5) 0.004
RRAS2 isoform 4 (UniProt P62070) -0.012
SEC31A (UniProt O94979) -0.119
SLC19A1 (UniProt P41440) -0.121
SEC24A (UniProt O95486) 0.024
RNASEH2A (UniProt O75792) 0.011
SAFB2 (UniProt Q14151) 0.05
RIOK2 (UniProt Q9BVS4) 0.105
RUFY3 isoform 3 (UniProt Q7L099) -0.046
SCCPDH (UniProt Q8NBX0) 0.076
RCC1 isoform 2 (UniProt P18754) -0.022
RAD50 isoform 2 (UniProt Q92878) -0.02
SCD (UniProt O00767) 0.023
RRP9 (UniProt O43818) 0.012
RPRD1B (UniProt Q9NQG5) 0.037
SASH1 (UniProt O94885) 0.053
RHOA (UniProt P61586) 0.054
RAB9A (UniProt P51151) -0.015
RPS4X (UniProt P62701) 0.082
RIPK1 (UniProt Q13546) 0.135
